PNC assembly inh: perinucleolar compartment assembly inhibition; PC3M PTB-GFP, PNC prevalence imaging, 16 h; active compounds read low; activity change (PNC), negative = inhibition, % at 10 µM; 3.1% of 140,000 active; AID 2417;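 active = readout at or below -70, meaning at least 70% loss of cells showing the perinucleolar compartment, a nuclear body marking cancer cells; inconclusive = readout between -30 and a set limit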
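Read-out is percentage of cells bearing a perinucleolar compartment, from automated 20x imaging of fixed, Hoechst-stained PC3M PTB-GFP cells. Cells were seeded 4 h, then exposed 16 h to compound (23 nl of library stock) in duplicate plates.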
ALDH1A1 block: ALDH1A1 (human) enzyme inhibition | Potency, µM (titrated, usually from 75.3 µM), hits mostly inhibitors | Purified ALDH1A1, NADH fluorescence, propionaldehyde substrate | P00352 | 7.3% of 220,000 active | AID 1030; active = well fitted inhibition curve with a large enough effect, not every such curve was filed as active; inconclusive = small, poorly fitted or top-dose-only effect, or another doubt; inactive = no such curve, though single readings can be large or run the other way
Target sequence (P00352 whole entry, looked up): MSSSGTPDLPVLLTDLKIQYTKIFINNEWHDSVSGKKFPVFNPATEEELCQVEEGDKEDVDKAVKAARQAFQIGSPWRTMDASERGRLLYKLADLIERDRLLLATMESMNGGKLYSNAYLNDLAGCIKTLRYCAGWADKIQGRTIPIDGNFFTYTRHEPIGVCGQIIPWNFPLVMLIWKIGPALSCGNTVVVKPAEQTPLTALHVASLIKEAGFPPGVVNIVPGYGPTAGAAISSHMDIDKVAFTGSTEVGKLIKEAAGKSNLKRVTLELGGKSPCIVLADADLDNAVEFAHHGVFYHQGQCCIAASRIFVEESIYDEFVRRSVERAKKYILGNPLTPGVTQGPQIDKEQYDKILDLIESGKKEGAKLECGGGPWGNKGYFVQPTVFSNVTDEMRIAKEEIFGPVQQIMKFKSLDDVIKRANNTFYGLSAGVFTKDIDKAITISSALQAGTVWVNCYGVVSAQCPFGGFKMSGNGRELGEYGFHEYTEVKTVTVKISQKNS
RGS12 GoLoco inh: inhibitors of human Gai1-RGS12 GoLoco interaction (red fluorophore). P63096. Gai1:RGS12 GoLoco peptide FP, rhodamine, 10 min. Potency, µM (top dose mostly 61.6 µM), usual class: inhibitors. 0.44% of 230,000 active. AID 880; active = well fitted inhibition curve with a large enough effect, not every such curve was filed as active; inactive = no such curve, though single readings can be large or run the other way; note: nearly all actives have a fitted effect of over 30% in size
HTT aggregate: mutant huntingtin aggregation inhibition; PC12 HttQ103-GFP aggregates, Acumen cytometry, 40 h; Potency, µM (highest dose often 46.1 µM), hits mostly inhibitors; 1.1% of 220,000 active; AID 1688; note: nearly all actives have a fitted effect of over 60% in size
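PC12 cells with ecdysone-inducible HTT exon1 Q103-GFP, induced by 100 nM tebufenozide, given compounds in a concentration series. GFP aggregates (1–25 um, 6 SD above background) counted in lysates by laser-scanning cytometry, 488 nm excitation.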
HPGD block: inhibitors of human 15-hydroxyprostaglandin dehydrogenase (HPGD); P15428; purified HPGD, NADH fluorescence kinetic, PGE2 substrate; Potency, µM, usual class: inhibitors; 4.3% of 150,000 active; AID 894; active = well fitted inhibition curve with a large enough effect, not every such curve was filed as active; inconclusive = small, poorly fitted or top-dose-only effect, or another doubt; inactive = no such curve, though single readings can be large or run the other way
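20 nM HPGD preincubated 15 min at room temperature with compound in 50 mM Tris-HCl pH 8, 0.01% Tween 20. Started with 1 mM NAD+ and 30 uM prostaglandin E2; NADH fluorescence (360/450 nm) read 5 times over 30-s intervals, last minus first.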
HTT ATP protect: Huntington cell model cytoprotection by ATP luminescence; PC12 HTT-Q103 induced, cytoprotection, ATP luminescence, 40 h; Potency, µM (highest dose often 56.4 µM), hits mostly activators; 0.14% of 230,000 active; note: nearly all actives have a fitted effect of over 45% in size
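Quantitative HTS on tebufenozide-induced (100 nM) PC12 cells expressing HTTQ103 exon 1–GFP; compounds tested as a concentration series; survival measured via cellular ATP.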
Of the large screens only hits and unclear results are named; the others gave an inactive call. A selection: hits, their analogues and other compounds. The true share with any hit is near 11%. Unless noted, calls come from the whole dose curve; as a rule, active = well fitted curve in the direction sought with a large enough effect; inconclusive = small, poorly fitted or top-dose-only effect, or another doubt; inactive = no such curve, though single readings can be large; an effect the other way counts as inactive or inconclusive.

CCOC(=O)C(=O)N(CC)C1CCS(=O)(=O)C1 (stereo not given)	none (no result: PNC assembly inh, HPGD block)
CCCC(=O)Nc1ccc(S(=O)(=O)N2CCOCC2)cc1	PNC assembly inh inconclusive, ALDH1A1 block 3.2µM
Nc1c(C(=O)Nc2ccc(S(=O)(=O)N3CCCC3)cc2)sc2nc3ccc(OC(F)(F)F)cc3cc12	HTT aggregate inconclusive
Cc1cc(C)cc(N(CC(=O)NCC2CCCO2)C(=O)CCC(=O)Nc2cc(C)on2)c1 (stereo not given)	PNC assembly inh -82
c1coc(-c2nnc3sc(-c4cccs4)nn23)c1	PNC assembly inh inconclusive, ALDH1A1 block 20µM
O=C(O)c1ccccc1C(=O)N1CCN(c2ccccc2)CC1	ALDH1A1 block 16µM
COc1cc(C2CC(=O)n3c(nc4ccccc43)S2)cc(OC)c1OC (stereo not given)	PNC assembly inh -97.6, ALDH1A1 block inconclusive
CCOc1cc(/C=C2\CCCC(C(=O)C(F)(F)F)=C2O)ccc1O	PNC assembly inh inconclusive, ALDH1A1 block 0.159µM, HTT aggregate inconclusive
CCCc1[nH]nc2c1C(c1ccc(O)cc1OCC)C(C#N)=C(N)O2 (stereo not given)	ALDH1A1 block 17.8µM
CC(C)(C)c1ccc2c(c1)N(CC(=O)O)C(=O)CO2	ALDH1A1 block 3.2µM
Cc1ccnc(N=Cc2c(O)ccc3oc4c(c23)CCCC4)c1	ALDH1A1 block inconclusive, HTT aggregate inconclusive
O=C(COc1ccccc1)Nc1ccc(Cl)cc1Cl	none (no result: PNC assembly inh, HPGD block)
COc1ccc(CCC(=O)N2CCN(S(=O)(=O)c3ccc4ccccc4c3)CC2)cc1	ALDH1A1 block 14.1µM, HTT aggregate inconclusive
COc1ccc(N=c2cc(-c3ccc(OC)cc3)oc3ccccc23)cc1	PNC assembly inh inconclusive
CCN(CC)CCn1nc2c3c(cccc3c1=O)-c1ccccc1-2	HTT aggregate 0.631µM (no result: PNC assembly inh, HPGD block)
CC1=C(/C=C/C(C)=C\C=C\C(C)=C\C(=O)O)C(C)(C)CCC1	none (no result: PNC assembly inh, HTT aggregate)
CC(=O)Nc1ccc(C(=O)CCl)cc1	ALDH1A1 block 0.045µM (no result: PNC assembly inh, HTT aggregate)
CC(Oc1ccc2c(-c3ccccc3)cc(=O)oc2c1)C(=O)O (stereo not given)	ALDH1A1 block 28µM, HPGD block inconclusive
COc1ccc(C(=O)OCCN2CCOCC2)cc1	PNC assembly inh -100
CCc1ccccc1NC(=O)c1nnn(CC(=O)Nc2ccccc2C)c1N	PNC assembly inh -102
O=C(c1csnn1)N1CCC2(CCCN(c3cccc(-c4ccccc4)c3)C2)CC1	none (no result: PNC assembly inh, HTT aggregate)
CCOC(=O)CNC(=O)O[C@H]1C(=O)c2cc(OC)ccc2O[C@@H]1c1ccc(OC)c(Br)c1	none (no result: PNC assembly inh, HTT aggregate)
S=c1[nH]nc(CNc2cccc(Cl)c2)o1	ALDH1A1 block 32µM (no result: PNC assembly inh, HTT aggregate, HPGD block, HTT ATP protect)
COc1ccc(NC(=O)NCCN2C(=O)C3C4C=CC(C4)C3C2=O)cc1 (stereo not given)	PNC assembly inh -82.0, ALDH1A1 block inconclusive
Cc1cc2cc(C)c3nnc(SCC(=O)Nc4ccc(S(=O)(=O)N5CCCCC5C)cc4)n3c2cc1C (stereo not given)	ALDH1A1 block inconclusive
CCc1nnc(NC(=O)CSc2nnc(-c3ccoc3C)n2-c2cccc(C)c2)s1	PNC assembly inh -96, ALDH1A1 block inconclusive
CCOc1ccc(C2=Nn3c(nnc3-c3ccccc3OC)SC2)cc1	PNC assembly inh -86.1, HTT aggregate inconclusive
COc1ccc(CNc2cc(-c3cccnc3)ncn2)c(OC)c1	none (no result: PNC assembly inh, HTT aggregate, HPGD block)
Cc1cc(C)n(/N=C/c2cccs2)c(=O)c1C#N	PNC assembly inh -98
COC(=O)[C@@]1(Cc2ccccc2)[C@H]2c3cc(C(=O)N4CCCC4)n(CCc4ccccn4)c3C[C@H]2CN1C(=O)c1ccccc1	none (no result: PNC assembly inh, HTT aggregate)
COc1ccc(CN(C)Cc2ccccc2)c(OC)c1OC	PNC assembly inh inconclusive (no result: HTT ATP protect)
COc1cccc(-c2nccc(NCc3cccs3)n2)c1	ALDH1A1 block inconclusive (no result: PNC assembly inh, HTT aggregate, HPGD block)
Clc1ccc(OCc2nnc(SCc3nnc(-c4ccccc4)o3)o2)c(Cl)c1	PNC assembly inh inconclusive, ALDH1A1 block inconclusive, HPGD block 7.9µM
O=C(O)/C=C/C(=O)Nc1ccc(S(=O)(=O)Nc2nccs2)cc1	none (no result: PNC assembly inh, ALDH1A1 block, RGS12 GoLoco inh, HPGD block)
CC(C)Cn1c(N)c(C(=O)COC(=O)c2ccc([N+](=O)[O-])o2)c(=O)n(C)c1=O	ALDH1A1 block 17.8µM (no result: PNC assembly inh, HPGD block)
COc1ccc(S(=O)(=O)N(C)CC(=O)NCc2ccco2)cc1	ALDH1A1 block 35.5µM
OC[C@@H](O)[C@@H](O)[C@@H](O)[C@@H](O)c1nc2ccc(Cl)cc2[nH]1	none (no result: PNC assembly inh, HTT aggregate)

Assay outcomes from PubChem.
